These results are taken from PubChem BioAssay AID1850 (Southern Research Specialized Biocontainment Screening …, 2009).

Several values for one entry are separate records, joined by “and”; a condition that tells them apart may be missing. Equal entries are not always repeated. The whole screen tested about 310,000 compounds, of which about 1,000 (0.32%) were called active. Not all results are given here. Measured potencies and affinities stand elsewhere. Unmarked numbers belong to inactive results. How the calls were made is not given here.

The nature of the assay: Inhibition of PhoP regulon, Salmonella typhi GFP reporter cells, confirmation, 4 h (AID 1850).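 Further: 0% = induced wells with vehicle and 100% = uninduced wells.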 Particulars: Salmonella Typhi PhoP-promoter GFP reporter, fluorescence, at 50 µM, stronger effect = higher value.
Take `Cc1ccsc1/C=C(\C#N)C(=O)NCc1cccnc1`: the inhibition is -18.9%.

Take `CCOc1ccccc1NC(=O)c1oc2ccccc2c1NC(=O)C1CCCO1` (stereo not drawn): the inhibition was 0.28%.

As to `CCOC(=O)C1(Cc2cccc(F)c2)CCN(CC(O)CO)CC1` (stereo not drawn), the inhibition is 1.5%.

As for `CCOC(=O)C1CCN(Cc2cc(C(C)(C)C)c(O)c(C(C)(C)C)c2)CC1`, the inhibition is -7.6%.

In the case of `COc1ccc(OC)c(/C=N/NC(=O)c2[nH]ncc2Br)c1`, the inhibition was -1.03%.

As for `COc1ccc(/C=N/NC(=O)c2[nH]ncc2Br)c(OC)c1`, the inhibition is 4.69%.

For the compound `CC(=O)c1ccc(NC(=S)NCc2ccc(Cl)cc2Cl)cc1`, the inhibition is -6.96%.

On to `CCn1c(=S)sc2c(=O)n(CC(=O)Nc3ccc(Cl)cc3)c(C)nc21`, for which the inhibition is 1.24%.

As for `O=C(CN1CC[n+]2c(-c3ccccc3)csc21)c1ccc(Br)cc1`, the inhibition was 7.36%.

On to `O=C(CN1CC[n+]2c(-c3cccs3)csc21)c1ccc(Br)cc1`, for which the inhibition was -5.14%.

In the case of `C/C(=N/Oc1nc(C)cc(C)n1)c1ccccc1`, the inhibition was -15.4%.

As for `Cc1c(C)[n+](=O)c(-c2ccc(Br)cc2)c(C)n1[O-]`, the inhibition was 4.2%.

On to `Cc1cc(/C=C2\SC(=O)NC2=O)c(C)n1-c1ccc(N(C)C)cc1`, for which the inhibition is -4.88%.

Regarding `Cc1cc(/C=N/O)c(C)n1-c1ccccc1`, the inhibition was -9.52%.

Regarding `CC[n+]1c(/C=C/c2ccc(N(C)C)cc2)ccc2ccccc21`, the inhibition is 1.34%.

With `C[n+]1c(/C=C/c2ccc(O)cc2)ccc2ccccc21`, the inhibition is 10.8%.

With `CC1(C)CC(=O)C(C(=O)Cc2ccccc2[N+](=O)[O-])C(=O)C1`, the inhibition was 2.13%.

As to `Nc1nc(Nc2ccc(Cl)cc2)n[nH]1`, the inhibition was 1.12%.

With `COc1ccc(Nc2nc(N)c3ccccc3n2)c(OC)c1`, the inhibition was 4.67%.

`COc1ccc(Cl)cc1Nc1nc(N)c2ccccc2n1`: the inhibition is 2.43%.

As to `COc1cc2nc(Nc3ccc(C)c(C)c3)nc(N)c2cc1OC`, the inhibition is -4.96%.

For the compound `COc1cc2nc(Nc3ccc(C)c(Cl)c3)nc(N)c2cc1OC`, the inhibition was 5.86%.

Consider `COc1ccc(Nc2nc(C)c3ccccc3n2)cc1`, for which the inhibition is 1.01%.

As for `CCOc1ccc(Nc2ncnc(N)n2)cc1`, the inhibition is 20.7%.

As for `CCOc1ccc(Nc2nc(N)c([N+](=O)[O-])c(NCc3ccccc3)n2)cc1`, the inhibition is -9.51%.

Turning to `CCOC(=O)CSc1nnc2n1C(C)(C)Cc1ccccc1-2`, the inhibition was 11.2%.

On to `Cc1cc2n(n1)C(c1ccco1)Nc1ccccc1-2` (stereo not drawn), for which the inhibition is -1.68%.

As to `COc1cc2ncnc(NCc3ccc(C)o3)c2cc1OC`, the inhibition is 1.27%.

As to `CCOC(=O)N/N=C/c1ccccc1OCc1ccc(Cl)cc1`, the inhibition is 2.12%.

Regarding `O=c1[nH]c(C2CCCN(S(=O)(=O)c3ccccc3F)C2)nc2c1nnn2Cc1ccccc1Cl` (stereo not drawn), the inhibition is 0.52%.

For `CCN(CC)CC(=O)Nn1c(C)nc2c(ncn2-c2ccccc2)c1=O`, the inhibition is 2.92%.

Take `CCCN(CCC)CC(=O)NCC1(c2ccccc2)CCOCC1`: the inhibition was 5.98%.

For `CCOc1ccccc1NC(=O)c1cc(-c2cc(OC)c(OC)c(OC)c2)nc2ccccc12`, the inhibition is 6.2%.

Turning to `CC(=O)Nc1ccc(NC(=O)[C@H](C)NC(=O)c2ccco2)cc1`, the inhibition was 2.64%.

In the case of `CCOC(=O)c1oc2ccccc2c1COC(=O)CNC(=O)c1ccccc1OC`, the inhibition was -8.98%.

With `CCOc1ccc(-c2noc(CCC(=O)NC3CCCCC3)n2)cc1OC`, the inhibition was -7.76%.

As for `COc1cc2nc(Nc3cccc(F)c3)nc(N)c2cc1OC`, the inhibition was -16.8%.

As for `Fc1cccc(Nc2nc(Cl)nc(Cl)n2)c1`, the inhibition is -6.69%.

As to `NNc1nc(Nc2ccccc2)nc(Nc2ccccc2)n1`, the inhibition is -2.45%.

In the case of `COc1ccc(C)cc1Nc1nc(N)c2ccccc2n1`, the inhibition is 2.42%.

Regarding `CC(=O)c1ccc(OCC(O)CN2CCN(c3ccc(F)cc3)CC2)cc1` (stereo not drawn), the inhibition is 9.79%.

For `C[C@H]1CN=C(N(C)C)N1CCCC1CCCCC1`, the inhibition is -3.79%.

For `CCOC(=O)N1CCN(CCC(=O)Nc2cccc(Br)c2)CC1`, the inhibition was -10.1% and 1.14%.

As to `O=C(CCN1CCOCC1)c1ccc(Cl)cc1`, the inhibition was 5.47%.

For `CCOC(=O)N1CCN(CCC(=O)c2ccc(OC)cc2)CC1`, the inhibition is 19.1%.

In the case of `CCOC(=O)N1CCN(CCC(=O)Nc2ccc(Br)cc2)CC1`, the inhibition is -11.9%.

For the compound `CCOC(=O)n1cc(-c2cnc(CNC(=O)C(C)(c3ccccc3)c3ccccc3)o2)c2ccccc21`, the inhibition was -3.78%.

For `Cc1ccc(C(=O)NCC(=O)Nc2cccc(C(F)(F)F)c2)cc1`, the inhibition is 7%.

Turning to `CCCN1CCN(CCCNC(=S)Nc2ccc3nc(N4CCN(CC)CC4)cc(C)c3c2)CC1`, the inhibition was 2.52%.

For the compound `Cn1cc(P(=S)(N2CCOCC2)N2CCOCC2)cc1P(=S)(N1CCOCC1)N1CCOCC1`, the inhibition is -5.57%.

As to `CN(C)S(=O)(=O)c1ccc(S(=O)(=O)N(CC(=O)Nc2ccccc2)CC2CCCO2)cc1` (stereo not drawn), the inhibition is 9.84%.

Consider `CC1CCCN(C(=O)COC(=O)Cc2c(F)cccc2Cl)C1` (stereo not drawn), for which the inhibition is 8.14%.

For `CN1CCC(=C2c3ccccc3CC(=O)c3sccc32)CC1`, the inhibition is -11.1% and 6.89% and 11.9%.

Consider `Clc1ccc2c(c1)CCc1cccnc1C2=C1CCNCC1`, for which the inhibition was 9.72%.

Regarding `CN1CCC(=C2c3ccccc3CCc3sccc32)CC1`, the inhibition is 4.53%.

`C[N+]1(C)CCC(=C2c3ccccc3CC(=O)c3sccc32)CC1`: the inhibition is -5.91%.

For the compound `COc1ccccc1CNC(=O)c1ccc(N2CCOCC2)c([N+](=O)[O-])c1`, the inhibition was 3.84%.

In the case of `O=C(O)c1ccccc1C(=O)Nc1ccc(Oc2ccc3ccccc3c2)cc1`, the inhibition is -5.98%.

As for `O=S(=O)(Nc1ccc(-n2cnnn2)cc1)c1ccc(F)c(F)c1F`, the inhibition is -6.29%.

On to `Cc1cc(NCCN2CCOCC2)c2ccc3ccccc3c2n1`, for which the inhibition is 0.49%.

On to `COc1ccc2nc(C)cc(NCCN3CCOCC3)c2c1`, for which the inhibition was 3.31%.

Consider `CN1CCN(C2=Nc3cc(F)ccc3Cc3ccccc32)CC1`, for which the inhibition is 10.2%.

For `CN1CCN(c2nc(-c3ccc(Cl)c(Cl)c3)nc3ccccc23)CC1`, the inhibition is -3.79%.

Take `CN1CCN(C2=Cc3ccc(Cl)cc3Sc3ccc(F)cc32)CC1`: the inhibition was 2.54%.

Consider `CN1CCN(C2=Cc3ccccc3Sc3cc(F)c(F)cc32)CC1`, for which the inhibition is 56.3%.

Take `CN1CCN(c2ccc(F)cc2N)CC1`: the inhibition is -23.4%.

Take `CN1CCN(c2ccc(Cl)cc2N)CC1`: the inhibition is 5.42%.

For the compound `COc1ccc(N(CC(=O)Nc2ccc(C(C)C)cc2)S(=O)(=O)c2c(C)noc2C)cc1`, the inhibition is -9.48%.

Regarding `COc1ccccc1NC(=O)CSc1nnc(Cc2ccccc2)o1`, the inhibition was -0.38%.

Consider `CCC(=O)OC1(Cc2ccc(CC)cc2)CC(C)N(C)CC1C` (stereo not drawn), for which the inhibition is -0.84%.

For the compound `CCOC(=O)C1(CCOC)CCN(Cc2ccncc2)CC1`, the inhibition was -5.83%.

For `Oc1c(CN2CCCCC2)cc(COCc2ccccc2)c2cccnc12`, the inhibition is -6.03%.

For `COc1ccc(CN2CCN(C)CC2)cc1OCc1ccccc1`, the inhibition was 0.01%.

As for `Oc1c(CN2CCOCC2)cc(-c2ccccc2)cc1CN1CCOCC1`, the inhibition is 9.41%.

On to `O=C(Oc1c(CN2CCOCC2)cc(Cl)c2cccnc12)c1ccccc1`, for which the inhibition is 9.08%.

`Cc1cccc(OCC(=O)Nc2nnc(-c3ccco3)s2)c1`: the inhibition is 5.97%.

As for `CCOc1ccc2nc(N3CCCC(C(=O)NCCCN4CCCCC4)C3)sc2c1` (stereo not drawn), the inhibition was 6.31%.

Consider `CCN(CC(N)=O)S(=O)(=O)c1ccc(Br)cc1`, for which the inhibition was 4.08%.

As for `CCCn1c(=N)n(CC(=O)c2ccc(Cl)c(Cl)c2)c2ccccc21`, the inhibition is -5.11%.

Regarding `N=c1n(CCN2CCCC2)c2ccccc2n1CC(O)c1ccc(Cl)c(Cl)c1` (stereo not drawn), the inhibition was 27.1%.

In the case of `N=c1n(CCN2CCCCC2)c2ccccc2n1CC(O)c1cccc(Br)c1` (stereo not drawn), the inhibition is 2.9%.

`N=c1n(CCN2CCOCC2)c2ccccc2n1CC(=O)c1ccc(Cl)c(Cl)c1`: the inhibition was 20.6%.

`CC1=NN(c2nc(C)cc(C)n2)C(=O)C1CCC(C)C` (stereo not drawn): the inhibition is 2.35%.

`Cc1cc(C)nc(NC(=O)c2cccs2)c1`: the inhibition was -2.29%.

Consider `Cc1cccc(NS(=O)(=O)c2c(C)nc3scc(C)n3c2=O)c1`, for which the inhibition is -24.5%.

On to `COC(=O)C1CSC(C(=O)OC)N1C(=O)CN1CC(C)OC(C)C1` (stereo not drawn), for which the inhibition is -2.04%.

Consider `O=c1ccn([C@@H]2O[C@H](CO)[C@@H](O)[C@H]2O)c(=O)[nH]1`, for which the inhibition was -0.0767%.

With `O=c1[nH]c(=O)n(C2OC(CO)C(O)C2O)cc1Br` (stereo not drawn), the inhibition is -19.2%.

As to `Cc1cc(C)nc(CCNC(=O)c2cc(COc3c(C)cccc3C)on2)n1`, the inhibition is -3.31%.

With `CC(C)Oc1ccc(C(=O)NCC(=O)OCC(=O)N(C)Cc2cccs2)cc1`, the inhibition is 2.06%.

Regarding `CCn1c(C)cc(C)c(C#N)c1=O`, the inhibition was 7.92%.

Take `Cc1ccc(OCC(O)Cn2c(=N)n(CCN3CCOCC3)c3ccccc32)cc1` (stereo not drawn): the inhibition was 14%.

For the compound `N=c1n(CCN2CCCCC2)c2ccccc2n1CC(O)COc1ccccc1` (stereo not drawn), the inhibition is 28%.

Turning to `CCCCn1c(=N)n(CC(O)COc2cccc(C)c2)c2ccccc21` (stereo not drawn), the inhibition is 9.29%.

`COc1ccc(OCC(O)Cn2c(=N)n(CCN3CCCCC3)c3ccccc32)cc1` (stereo not drawn): the inhibition was 20.8%.

For `CCN(CC)CCn1c(=N)n(CC(O)COc2ccccc2)c2ccccc21` (stereo not drawn), the inhibition was 15.1%.

On to `CCCn1c(=N)n(CC(O)COc2cccc(C)c2)c2ccccc21` (stereo not drawn), for which the inhibition was 3.8%.

As for `Cc1ccc(SCC(=O)OCC(=O)NCCC2=CCCCC2)cc1`, the inhibition was 9.93%.

Broadly, the inhibition is the change of the read-out against control, counted positive when it falls.
